Laboratory results taken from PubChem BioAssay (NCI).
This is part of a sample that, as a whole, favours compounds with a hit. Of some 83,000 tested, about 20% had one in any assay.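 Plates (96-well) were seeded with cells, treated with compound at one concentration, and incubated for 48 hours before percent growth was determined.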 Activity calls are given as the source filed them.

System: SK-OV-3 ovarian
Test: NCI-60 one-dose screen, 48 h (100 = growth as untreated, 0 = no growth, -100 = all killed)
Details: 10 µM
Method: Growth inhibition of the SK-OV-3 human tumor cell line is measured as a screen for anti-cancer activity. Cells are grown in 96 well plates and exposed to the test compound for 48 hours. Compounds are tested at a single concentration, which is 10^-5 M for most compounds. The reported endpoint is percent growth (GI% or GIPRCNT), where numbers from 0 - 100% represent growth inhibition, and numbers from -100% - 0 represent cell death. For example, a value of 40 represents 60% growth inhibition. A value of 0 means no net growth occurred over the course of the experiment. A value of -40 indicates 40% of cells at the beginning of the experiment died by the end of the experiment. A value of -100 means all cells are dead at the end of the experiment.
NCI-60 Human Tumor Cell Lines Screen was performed using the standard one-dose NCI protocol, which is described in more detail at https://dtp.cancer.gov/discovery_development/nci-60/default.htm.
Compounds with GIPRCNT values below 10 were considered active. Activity score was based on GIPRCNT using the following formula: […]
Score is 0 for GIPRCNT values of 100 or above, 50 for GIPRCNT values of 0, and 100 for GIPRCNT values of -100.

Row | SMILES | growth
1 | C#Cc1ccc(-n2c(/C=C/c3ccc(Cl)c(F)c3)nc3ncccc3c2=O)cc1 | -7.71% (active)
2 | C#Cc1ccc(-n2c(/C=C/c3ccc(C(F)(F)F)cc3)nc3ncccc3c2=O)cc1 | 54.1% (inactive)
3 | CCCCOc1ccc(NC(=O)Nc2nnc(C)s2)cc1 | 102% (inactive)
4 | O=C(CCCCCCC(=O)Nc1cccnc1)NO | 78.9% (inactive)
5 | CSc1nn(-c2ccccc2)c2ncnc(Oc3ccc(C)cc3)c12 | 75.2% (inactive)
6 | Cn1c(C(N)=O)cc2c1-c1nc(Nc3ccccc3)ncc1CCC2 | 40.2% (inactive)
7 | COc1cccc(C2C3=C(COC3=O)N(CCO)c3cc(OC)ccc32)c1 (stereo not given) | 21.6% (inactive)
8 | Nc1cc2c(cc1Cl)-c1ccc([N+](=O)[O-])cc1/C2=N\O | 97% (inactive)
9 | N#Cc1ncc(-c2ccc(C(F)(F)F)cc2)c(NCc2cc(C(F)(F)F)cc(C(F)(F)F)c2)n1 | 62.6% (inactive)
10 | CCC1(C(C)C)NC(=O)NC1=O (stereo not given) | 107% (inactive)
11 | COc1ccc(-c2nn(-c3cccc(NC(=O)Nc4cccc(C(F)(F)F)c4)c3)cc2-c2ccncc2)cc1Cl | 20.4% (inactive)
12 | COc1ccc(N=C2C(=Nc3ccc(OC)cc3)N(c3ccc(N(C)C)cc3)C(=S)N2c2ccc(OC)cc2)cc1 | 87.9% (inactive)
13 | COc1ccc(-c2nn(-c3cccc(NC(=O)Nc4cc(C(F)(F)F)cc(C(F)(F)F)c4)c3)cc2-c2ccncc2)cc1Cl | 8.88% (active)
14 | O=C1OCC2=C1C(c1cccc(Br)c1)c1cc3c(cc1N2CCO)CCC3 (stereo not given) | 28.8% (inactive)
15 | CC(C)C[C@H](NC(=O)[C@H](Cc1cccc2ccccc12)NS(=O)(=O)c1cccc2cccnc12)B(O)O | 0.299% (active)
16 | COc1cc(-c2cc(C(=O)N3CCN(C(=O)c4ccccc4NCc4ccco4)CC3)nc3cc(-c4ccccc4)nn23)cc(OC)c1OC | 27.3% (inactive)
17 | COc1cc2c(cc1OCCCN1CCN(c3ncnc4ccccc34)CC1)N=CC1CCCN1C2=O (stereo not given) | 19.8% (inactive)
18 | Cc1cc(C)c2c(n1)sc1c(Nc3ccc(Cl)cc3)ncnc12 | 35.2% (inactive)
19 | O=C(C[P+](c1ccccc1)(c1ccccc1)c1ccccc1)C[P+](c1ccccc1)(c1ccccc1)c1ccccc1 | -3.83% (active)
20 | COC(=O)C1(C)Cc2cc(OC(C)=O)c(OC(C)=O)cc2N1 (stereo not given) | 98.4% (inactive)

Row | SMILES | growth
21 | CCc1ccc2c(c1)N(CCO)C1=C(C(=O)OC1)C2c1cc(OC)c(OC)c(OC)c1 (stereo not given) | 23.4% (inactive)
22 | C/C(N)=C(\C#N)C(=O)c1ccccc1 | 99.5% (inactive)
23 | O=C1OCC2=C1C(c1cccc(Cl)c1)c1cc3c(cc1N2CCO)OCO3 (stereo not given) | 19.4% (inactive)
24 | COc1cc(C(=O)/C=C/c2cc(-c3cc(OC)c(OC)c(OC)c3)n[nH]2)cc(OC)c1OC | 47.3% (inactive)
25 | CSc1nc(=O)n(Cc2ccc(Cl)cc2)c(=O)[nH]1 | 99.7% (inactive)
26 | N=C(N)c1ccc(-c2ccc(-c3cccs3)o2)cc1 | 79.4% (inactive)
27 | COc1ccc(-c2ccc3cc(C(=O)Nc4ccc(O)c(C(=O)/C=C/c5cc(OC)c(OC)c(OC)c5)c4)ccc3c2)cc1 | 109% (inactive)
28 | CN1CC[C@@H](c2c(O)cc(O)c3c(=O)cc(-c4ccccc4Cl)oc23)[C@@H](O)C1 | 47.6% (inactive)
29 | COc1cc(-c2nn3c(/C=C4/C(=O)Nc5ccccc54)c(-c4ccc(C)cc4)nc3s2)cc(OC)c1OC | 79.5% (inactive)
30 | COc1cc(-c2cc(/C=C3\C(=O)Nc4ccccc43)[nH]n2)cc(OC)c1OC | 87.5% (inactive)
31 | N#Cc1cc(-c2cc3ccccc3o2)oc1N | 17.3% (inactive)
32 | Cc1ccc2oc3nc(C)c(C(=O)NCc4ccccc4)cc3c(=O)c2c1 | 116% (inactive)
33 | COc1cc(-c2cc(C(=O)N3CCN(C(=O)c4ccccc4NCc4cccs4)CC3)nc3cc(-c4ccccc4)nn23)cc(OC)c1OC | 86.7% (inactive)
34 | COc1cc2cc3c(nc2cc1OC)CCN3Cc1ccc(NC(=O)c2ccc(Cl)c(C(F)(F)F)c2)cc1 | 91.7% (inactive)
35 | CC(C)=CCc1cc(O)cc2c1OC(C=C(C)C)C1=C2C(=O)C2=C(NCCS2(=O)=O)C1=O (stereo not given) | 4.28% (active)
36 | CSc1nn(-c2ccccc2)c2ncnc(Oc3ccccc3)c12 | 104% (inactive)
37 | CNc1ncc(-c2ccc(C(F)(F)F)cc2)c(NC2CCCCCC2)n1 | 83% (inactive)
38 | Nc1c(C(=O)Nc2cccc(F)c2)sc2nc3c(cc12)C(=O)CCC3 | 25.6% (inactive)
39 | CSC1=NCCCC1 | 108% (inactive)
40 | Cc1cs/c(=N\NC(=O)c2cc(-c3cc4ccccc4o3)nn2-c2ccccc2)n1-c1ccccc1 | 91.2% (inactive)
